# Assay results published in PubChem BioAssay.
# Values joined by “and” are separate entries in the source; they are usually repeats but may differ in a detail not shown here. Identical values can stand only once. Active and inactive are the calls of the source. Rule as the data show it, unless noted: active = inhibition above about 80%; inactive = the rest.
# Legend:
# [1] = UWB1.289 ovarian carcinoma cell growth inhibition, synergistic combos for chromothripsis tumors, BGB or cisplatin combos (AID 1671456); conditions: UWB1.289 ovarian carcinoma cells, stronger effect = higher value;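 also: cells exposed to compound for four days; 0% = vehicle DMSO and 100% = killing by high DMSO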
# [2] = LFS_MB_2R medulloblastoma cell growth inhibition, synergistic combos for chromothripsis tumors, cisplatin combos (AID 1671457); conditions: LFS_MB_2R medulloblastoma cells, stronger effect = higher value;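 also: cells exposed to compound for four days before readout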
# [3] = MDA-MB-436 breast carcinoma cell growth inhibition, synergistic combos for chromothripsis tumors, BGB or cisplatin combos (AID 1671458; call rule not given here;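 also: cells exposed for 96 hours; 0% = vehicle DMSO and 100% = killing by high DMSO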); conditions: MDA-MB-436 breast carcinoma growth inhibition, drug combinations, stronger effect = higher value
# [4] = UWB1.289_BRCA1 ovarian cancer growth, cell-based, BGB or cisplatin combinations (AID 1671459); conditions: UWB1.289 BRCA1 ovarian carcinoma, drug combinations, stronger effect = higher value
# [5] = human astrocyte viability loss, single and combined drugs, cytotoxicity control for chromothriptic childhood tumor combination screen, cell-based, BGB or cisplatin IC20 combos (AID 1671460); conditions: Human astrocytes, drug combinations, stronger effect = higher value;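 also: cells exposed to compounds for 96 hours before viability readout; 0% = vehicle and 100% = killing control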
# [6] = growth inhibition of BT084 medulloblastoma cells, cell-based, ICGC_MB145, cisplatin and BGB IC40 combos (AID 1671461); conditions: drug combinations, stronger effect = higher value;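 also: cells exposed to drugs for 96 hours; 0% = vehicle DMSO and 100% = high DMSO full killing control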
# [7] = growth inhibition of RCMB18 medulloblastoma cells, cell-based, cisplatin and BGB IC40 combos (AID 1671462); conditions: stronger effect = higher value;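 also: cells exposed to compound for four days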
# [8] = growth inhibition of CRL1545 osteosarcoma cells, cell-based, cisplatin and BGB IC20 combos (AID 1671464); conditions: stronger effect = higher value;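 also: cells exposed to compound for 96 hours before readout; 0% = vehicle DMSO and 100% = high DMSO killing control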
# [9] = system: F380Y; test: modulators of BK channel variants, profiling panel, selectivity assay, cell-based, U2OS BacMam, thallium flux, beta subunits (AID 1259406;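 active = thallium flux through the channel raised or lowered by more than 3 SD from vehicle-only wells, actives on both sides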;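 also: initial slope of Thallos dye fluorescence rise after thallium is added; log ratio against the mean of 0.3% DMSO vehicle wells on the same plate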); conditions: at 30 µM
# [10] = system: F380Y/beta1; test: as above; conditions: at 30 µM
# [11] = measured here: inhibition with BGB combination, at 0.05 µM
# [12] = measured here: inhibition with cisplatin combination, at 0.05 µM
# [13] = measured here: combination with cisplatin, at 0.5 µM
# [14] = measured here: combination with cisplatin, at 5 µM
# [15] = measured here: BGB combination, at 0.5 µM
# [16] = measured here: BGB combination, at 5 µM
# [17] = measured here: cisplatin combination, at 0.5 µM
# [18] = measured here: cisplatin combination, at 5 µM
# [19] = BGB combination, concentration series, at 5 µM
# [20] = cisplatin combination, concentration series, at 5 µM
# [21] = measured here: combo with BGB IC20, at 0.5 µM
# [22] = measured here: combo with cisplatin IC20, at 0.5 µM
# [23] = cisplatin combination, at 0.5 µM
# [24] = measured here: BGB IC40 combination 0.05 uM, at 0.05 µM
# [25] = measured here: BGB IC40 combination, at 0.05 µM
# [26] = measured here: with BGB IC20 combination, at 0.5 µM
# [27] = measured here: with cisplatin IC20 combination, at 0.5 µM
structure (smiles),measurement,setting,value
Nc1nc2c(ncn2CCC(CO)CO)c(=O)[nH]1,inhibition,[1]; at 0.5 µM,-12.6% (inactive) and 3.48% (inactive)
same,inhibition,[1]; [11],-7.99% and -7.52%
same,inhibition,[1]; [12],-19.6% and -12.5%
same,inhibition,[2]; at 0.5 µM,-3.59% (inactive) and -17% (inactive)
same,inhibition,[2]; [13],-6.24% and -17.7%
same,inhibition,[2]; [14],9.1% and -63%
same,inhibition,[3]; at 0.5 µM,-1.2% (inactive) and -23.3% (inactive)
same,inhibition,[3]; [15],8.81% and -18.4%
same,inhibition,[3]; [16],4.8% and -29%
same,inhibition,[3]; [17],-6.71% and -45.8%
same,inhibition,[3]; [18],5.49% and -36%
same,inhibition,[4]; [19],-16.8% and -15.8%
same,inhibition,[4]; at 0.5 µM,-10.2% (inactive) and 1.59% (inactive)
same,inhibition,[4]; [20],4.16% and 10.4%
same,inhibition,[5]; at 0.5 µM,6.25% (inactive) and 7.18% (inactive)
same,inhibition,[5]; [21],34.9% and 5.65%
same,inhibition,[5]; [22],-9.35% and -4.75%
same,inhibition,[6]; at 0.5 µM,8.52% (inactive) and -29.3% (inactive)
same,inhibition,[6]; [23],-11.9% and -14.8%
same,inhibition,"[6]; cisplatin combination, at 5 µM",-3.68% and -10.8%
same,inhibition,[6]; [24],45.4% and 1.15%
same,inhibition,"[6]; single agent, at 5 µM",-12.8% and -18.7%
same,inhibition,[7]; at 0.5 µM,0.33% (inactive) and -16.2% (inactive)
same,inhibition,"[7]; cisplatin combo, at 5 µM",3.43% and -89.1%
same,inhibition,[7]; [25],3.48% and 8.53%
same,inhibition,[7]; [13],-3.27% and -9.97%
same,inhibition,"[7]; single agent, at 5 µM",-16.9% and 37.5%
same,inhibition,[8]; at 0.5 µM,-5.94% (inactive) and 9.73% (inactive)
same,inhibition,[8]; [26],-31% and 11.5%
same,inhibition,[8]; [27],6.57% and 6.77%
same,inhibition,"[8]; single agent, at 0.05 µM",-14.4% and -21.2%
same,inhibition,"[8]; single agent, at 5 µM",-30.6% and 1.59%
same,log fold change Tl+ flux,[9],0.0173 (inactive)
same,log fold change Tl+ flux,[10],-0.0111 (inactive)
O=C(O)P(=O)(O)O,inhibition,[1]; at 0.5 µM,-11.3% (inactive)
same,inhibition,[1]; [11],-27.2%
same,inhibition,[1]; [12],-24%
same,inhibition,[2]; at 0.5 µM,-19.3% (inactive)
same,inhibition,[2]; [13],-14.2%
same,inhibition,[2]; [14],-18.5%
same,inhibition,[3]; at 0.5 µM,-30.5% (inactive)
same,inhibition,[3]; [15],-34.2%
same,inhibition,[3]; [16],-30.6%
same,inhibition,[3]; [17],-45.7%
same,inhibition,[3]; [18],-24.2%
same,inhibition,[4]; [19],-19.2%
same,inhibition,[4]; at 0.5 µM,-15.7% (inactive)
same,inhibition,[4]; [20],-10.9%
same,inhibition,[5]; at 0.5 µM,0.14% (inactive)
same,inhibition,[5]; [21],1.18%
same,inhibition,[5]; [22],-8.98%
same,inhibition,[6]; at 0.5 µM,-21.4% (inactive)
same,inhibition,[6]; [23],-13.9%
same,inhibition,"[6]; cisplatin combination, at 5 µM",-72.5%
same,inhibition,[6]; [24],11.4%
same,inhibition,"[6]; single agent, at 5 µM",-13.1%
same,inhibition,[7]; at 0.5 µM,-28.6% (inactive)
same,inhibition,"[7]; cisplatin combo, at 5 µM",-9.59%
same,inhibition,[7]; [25],-13.4%
same,inhibition,[7]; [13],-44.4%
same,inhibition,"[7]; single agent, at 5 µM",-27.5%
same,inhibition,[8]; at 0.5 µM,-83.7% (inactive)
same,inhibition,[8]; [26],-15.5%
same,inhibition,[8]; [27],-118%
same,inhibition,"[8]; single agent, at 0.05 µM",-51.7%
same,inhibition,"[8]; single agent, at 5 µM",-82.1%
Cn1nnc2c(C(N)=O)ncn2c1=O,inhibition,[1]; at 0.5 µM,10.5% (inactive) and 0.13% (inactive)
same,inhibition,[1]; [11],4.75% and -18.9%
same,inhibition,[1]; [12],25.6% and -6.43%
same,inhibition,[2]; at 0.5 µM,7.22% (inactive) and -24.1% (inactive)
same,inhibition,[2]; [13],1.03% and -18.7%
same,inhibition,[2]; [14],8.16% and -14%
same,inhibition,[3]; at 0.5 µM,6.91% (inactive) and -16.3% (inactive)
same,inhibition,[3]; [15],12.9% and -14.6%
same,inhibition,[3]; [16],4.06% and -13.6%
same,inhibition,[3]; [17],2.96% and -35.2%
same,inhibition,[3]; [18],1.26% and -29.8%
same,inhibition,[4]; [19],6.41% and 2.63%
same,inhibition,[4]; at 0.5 µM,6.2% (inactive) and -1.71% (inactive)
same,inhibition,[4]; [20],-10.8% and 7.27%
same,inhibition,[5]; at 0.5 µM,14.2% (inactive) and -4.55% (inactive)
same,inhibition,[5]; [21],6.32% and -9.95%
same,inhibition,[5]; [22],16.8% and -6.6%
same,inhibition,[6]; at 0.5 µM,-1.52% (inactive) and -18.4% (inactive)
same,inhibition,[6]; [23],-21% and -7.48%
same,inhibition,"[6]; cisplatin combination, at 5 µM",1.38% and -35.6%
same,inhibition,[6]; [24],-9.43% and 0.326%
same,inhibition,"[6]; single agent, at 5 µM",8.38% and -21.4%
same,inhibition,[7]; at 0.5 µM,-3.58% (inactive) and -13.6% (inactive)
same,inhibition,"[7]; cisplatin combo, at 5 µM",-29.7% and 13.3%
same,inhibition,[7]; [25],7.57% and -3.63%
same,inhibition,[7]; [13],-5.87% and -11.2%
same,inhibition,"[7]; single agent, at 5 µM",-2.81% and -25.8%
same,inhibition,[8]; at 0.5 µM,-15.1% (inactive) and -33.6% (inactive)
same,inhibition,[8]; [26],-16.2% and -3.96%
same,inhibition,[8]; [27],-16.4% and -48.4%
same,inhibition,"[8]; single agent, at 0.05 µM",-25.4% and 17.1%
same,inhibition,"[8]; single agent, at 5 µM",-10.6% and 18.5%
same,log fold change Tl+ flux,[9],-0.0478 (inactive)
same,log fold change Tl+ flux,[10],-0.022 (inactive)
